Test results published in PubChem BioAssay (NCI).
Compounds without any hit were thinned out: in the full panel of roughly 83,000, 20% have a hit.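 Single-concentration screen, 48 h exposure, 96-well plates. Endpoint: percent growth. Below 10 = active.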 Values without a mark were called inactive.

Each molecule was assayed on HL-60(TB) leukemia (assay: NCI-60 one-dose screen, 48 h (100 = growth as untreated, 0 = no growth, -100 = all killed)). Conditions: 10 µM unless noted.

Row | Compound | growth [%]
1 | CCOc1ccc(-c2nc3ccc(-c4nc5ccc(N6CCN(C)CC6)cc5[nH]4)cc3[nH]2)cc1OCC | 24.8
2 | CCOC(=O)C1=C(C(F)(F)F)NC(=O)NC1CN1C(=O)c2ccccc2C1=O (stereo not drawn) | 46.2
3 | Cc1nc2cc(Nc3nc(N4CCCCC4)nc(N4CCOCC4)n3)ccc2n1Cc1ccccc1 | 75
